Records with an inconclusive call do not appear. Active and inactive are the calls of the source. Calls come from the whole dose curve; as a rule, active = well fitted inhibition curve with a large enough effect; inconclusive = small, poorly fitted or top-dose-only effect; inactive = flat fitted curve, though single readings scatter.
molecular target: Calcium and integrin-binding protein 1 (Homo sapiens) (UniProt Q99828); assay: Primary qHTS for Identification of Calcium Integrin Binding Protein 1 (CIB1) Competitor (AID 1508620); conditions: CIB1-GST / FITC-alphaIIb peptide fluorescence polarization; series mostly up to 114 µM; activity change, negative = inhibition: at the top concentration;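 note: GST tagged CIB1 binding a fluorescein labelled alphaIIb integrin peptide tracer; top concentration of the series differs between compounds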
Sequence (Q99828 whole entry, looked up): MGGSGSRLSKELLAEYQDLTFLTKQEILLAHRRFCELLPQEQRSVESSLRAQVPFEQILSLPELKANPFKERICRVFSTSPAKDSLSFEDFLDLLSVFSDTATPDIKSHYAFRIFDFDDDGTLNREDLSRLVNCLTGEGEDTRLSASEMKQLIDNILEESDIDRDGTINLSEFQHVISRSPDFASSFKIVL
Procedure, shortened: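 CIB1-GST (1 uM final) and compound incubated 15 min at room temperature before adding FITC-alphaIIb peptide tracer (100 nM final). Competition for binding read by fluorescence polarization (ex 480, em 540) after another 15 min at room temperature.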
% is set by controls: 0 for no effect and ±100 for the full control effect.

SMILES | activity change, negative = inhibition
CC1(C)Oc2ncnc(N)c2N=C1c1ccc(C23CCC(CC(=O)O)(CC2)CC3)cc1 | 1.4% (inactive)
O=C(NCCN1CCN(c2cccc3c2OCCO3)CC1)c1ccc(F)cc1 | 0.618% (inactive)
CC[C@H](C(=O)Nc1ccccc1N1CCCC1)c1ccccc1 | -0.207% (inactive)
O=c1cc(N2CCOCC2)nc2c3ccccc3ccn12 | 2.43% (inactive)
C#CCNCc1cc2cc(OCc3ccccc3)ccc2[nH]1 | 2.49% (inactive)
CC(C)NC(=O)COc1cccc(-c2nc(Nc3ccc4[nH]ncc4c3)c3ccccc3n2)c1 | 0.979% (inactive)
CC(C)(O)C(=O)N1CCN(c2ccc(C(F)(F)F)c(C3=C(c4c[nH]c5ccccc45)C(=O)NC3=O)c2)CC1 | 0.561% (inactive)
O=c1[nH]c([C@@H]2CCCN2)nc2c1oc1ccc(Cl)cc12 | -2.34% (inactive)
COc1ccc([C@H](Cc2ccncc2)c2ccccc2)cc1OC1CCCC1 | 0.805% (inactive)
O=C(NCc1ccccc1)c1ccc2c(=O)n(-c3cccc(C(F)(F)F)c3)c(=S)[nH]c2c1 | 6.99% (inactive)
CCn1c(-c2nonc2N)nc2c(C#CCO)ncc(OCCCN)c21 | -3.24% (inactive)
Fc1ccc(CN2CCC(Nc3ccc(C(F)(F)F)nn3)CC2)cc1F | -6.17% (inactive)
O=C(CN1C2=NCCN2c2ccccc21)c1ccc(-c2ccccc2)cc1 | 4.41% (inactive)
CNC(=O)c1ccc2c(c1)CCO[C@H]2CCN1CCN(c2ccc(OC)cc2)CC1 | 4.83% (inactive)
O=C(Nc1ccc(C(F)(F)F)cn1)N1CCN(c2ncccc2C(F)(F)F)CC1 | 6.47% (inactive)
O=C(NC1CCC1)c1ccc(C#Cc2cccc(F)c2)nc1 | -4.72% (inactive)
CC[C@H]1CN(c2nc(N)c(C(N)=O)nc2Cl)CCN1C1CCN(Cc2ccc(Cl)cc2)CC1 | -3.05% (inactive)
